Holding throughout (format): functional
Test [1] relates to Plasmodium falciparum. The experiment in a line: GSK_TCMDC: Inhibition of Plasmodium falciparum 3D7 in whole red blood cells, using parasite LDH activity as an index of growth. Test compounds present at 2uM.
The subject of test [2] is Plasmodium falciparum. Nature of the test: GSK_TCMDC: Inhibition of Plasmodium falciparum Dd2 in whole red blood cells, using parasite LDH activity as an index of growth. Test compounds present at 2uM.
The test system of test [3] is HepG2. Nature of the test: GSK_TCMDC: Percent inhibition of human HepG2 cell line. Test compounds present at 10uM.

With `CC(Nc1ccc2c(c1)OCCO2)C(=O)Nc1cc(C(F)(F)F)ccc1N1CCOCC1` (stereo not given), the Inhibition in test [1] is 98%; in test [2], 70%; in test [3], 0%.

As to `Cc1ncc(CN2CCC(C(=O)Nc3ccc(-c4nc5ccccc5o4)cc3)CC2)s1`, the Inhibition in test [1] was 82%; in test [2], 92%; in test [3], 0%.

In the case of `O=C(Cn1c(CCc2cccc(F)c2F)nc(=O)c2cccnc21)N(Cc1ccc(-c2ccc(C(F)(F)F)cc2)cc1)C1CCN(C2CCSCC2)CC1.O=C(O)C(O)C(O)C(=O)O`, the values for the Inhibition in test [1], in test [2] and in test [3] were 100%, 63% and 49%, respectively.

With `COc1cc(OC)nc(C(Sc2ccc(NC(=O)c3cccs3)cc2)c2ccccc2)n1` (stereo not given), the Inhibition in test [1] is 97%; in test [2], 96%; in test [3], 7%.

For `O=C(Nc1ccccc1)N(Cc1cccc(-c2ccc(CNC3CCCC3)cc2)c1)C1CCN(Cc2ccccc2)CC1.O=C(O)C(F)(F)F`, the results for the Inhibition in test [1], in test [2] and in test [3] were 100%, 96% and 100%, respectively.

For the compound `Cl.O=c1cc(NCCCNCc2ccc(Cl)c(Cl)c2)[nH]c2ccc(C(F)(F)F)cc12`, the values for the Inhibition in test [1], in test [2] and in test [3] were 100%, 68% and 10%, respectively.

Regarding `O=C(CSc1nccn1Cc1ccco1)Nc1cc(C(F)(F)F)ccc1Cl`, the Inhibition amounted to 91% in test [1], 66% in test [2] and 9% in test [3].

As to `Br.CCC(C)c1cccc(C(C)CC)c1OCCCON1C(N)=NC(N)=NC1(C)C` (stereo not given), the Inhibition is 91% in test [1], 98% in test [2] and 51% in test [3].

Turning to `Cc1ccc2[nH]c3ccccc3c(=O)c2c1`, the Inhibition in test [1] was 93%; in test [2], 74%; in test [3], 0%.

In the case of `Cc1cccc2nc(-c3ccc(-c4ccc(CN5CCN(CCN6CCOCC6)CC5)cc4)cc3)[nH]c12.O=C(O)C(F)(F)F`, the Inhibition was determined as 98% in test [1], 74% in test [2] and 49% in test [3].
